Drawing on PubChem BioAssay (EPA / NIEHS), this text covers outcome and AC50 for 40 molecules.

Broadly, the AC50 is the midpoint of the concentration-response curve, whichever way the signal moves.

The source made the active and inactive calls. Rule for the calls: active = hit-call score of the fitted dose curve at least 0.9, where 1 is the maximum; inactive = score below 0.9.

The first test is described as follows: ATG_M_19_CIS: Attagene CIS-FACTORIAL HepG2 Assay for M19 Transcription Factor (Internal Marker) (AID 2282939). As to conditions: HepG2 Attagene CIS-FACTORIAL M19 internal marker reporter; actives raise or lower the signal. An outline of the steps: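 In this multiplexed cell assay, transiently transfected HepG2 reporter units report endogenous transcription-factor activity; after 24 hours of treatment, labelled reporter cDNA fragments are quantified by capillary electrophoresis and fitted bidirectionally against DMSO.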
`O=C1CCCC(=O)O1`: the result was inactive.
On to `CCCCC(CC)CCC(CC(C)C)OS(=O)(=O)O` (stereo not drawn), for which the molecule was classed as inactive.
The same measure, in the same setting: for `CC(CC=O)c1ccccc1` (stereo not drawn) the value was “inactive”; for `CC1=CC[C@H]2C[C@@H]1C2(C)C`, “inactive”; for `O=C1c2cccc(O)c2C(=O)c2c(O)cc(CO)cc21`, “inactive”.
As for `C(=CC=Nc1ccccc1)C=CNc1ccccc1`, the molecule was classed as inactive.
For the molecule `C#CC1(O)CC[C@H]2[C@@H]3CCC4=CCCC[C@@H]4[C@H]3CC[C@@]21C` (stereo partly drawn), the AC50 is 55.9 µM (active).
Take `COc1cc(NC(=O)CC(C)=O)c(OC)cc1Cl`: the molecule was called inactive.
Still for that read-out and setting: as for `CNC(=S)N(C)C`, the entry is “inactive”.
The same measure, in the same setting: for `COc1ccc(-c2coc3cc(O)ccc3c2=O)cc1` the value was “inactive”.
Same read-out and setting: as for `O=c1n(CCO)c(=O)n(CCO)c(=O)n1CCO`, the entry is “inactive”; as for `CC(=O)C=CC1C(C)=CCC(C)C1(C)C` (stereo not drawn), “inactive”; as for `C=C(C)[C@H]1CC=C(C)CC1`, “inactive”.

A further test is described as follows: ATG_ERE_CIS: Attagene CIS-FACTORIAL HepG2 Assay for Estrogen Response Element (ERE) (AID 2282940). As to conditions: HepG2 ERE cis-reporter, Attagene RNA transcript; actives raise or lower the signal. The procedure, abridged: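 Measuring endogenous transcription factor output, the assay doses transfected HepG2 cells for 24 hours and quantifies reporter transcripts by fluorescent RT-PCR and capillary electrophoresis, with DMSO as baseline.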
As for `CC(C)=CCC[C@H](C)CCO`, the outcome was inactive.
Same read-out and setting: for `CCCCC/C=C\C/C=C\CCCCCCCC(=O)OC` the value was “inactive”; for `S=C(NC1CCCCC1)NC1CCCCC1`, “inactive”; for `Cc1cccc(OCCOc2cccc(C)c2)c1`, “inactive”.
Take `O=S(=O)(Oc1ccc(Cl)cc1Cl)c1ccccc1`: the AC50 was 7.97 µM (active).
Consider `CC(C)CCCC(C)CC=O` (stereo not drawn), for which the molecule was classed as inactive.
`CC(C)(C)C(=O)CCc1ccc(Cl)cc1`: the AC50 is 30.2 µM (active).
Take `O=CN1CCCCC1`: the molecule was classed as inactive.
As to `O=Cc1ccc(CO)o1`, the outcome was inactive.
The same measure, in the same setting: for `CO[Si](CCC1CCC2OC2C1)(OC)OC` (stereo not drawn) the value was “inactive”; for `N#[N+]c1ccc2c(S(=O)(=O)[O-])cccc2c1O`, “inactive”; for `Cc1cc(=O)n(-c2ccccc2)n1C`, “inactive”.
In the case of `N[C@H]1C(O)O[C@H](CO)[C@H](O)[C@@H]1O` (stereo partly drawn), the AC50 is 39.9 µM (active).
Still for that read-out and setting: for `O=C(c1ccccc1)c1ccc(O)c(O)c1O` the value was 27 µM (active).
Turning to `Cc1cccc(C(=O)O)c1`, the call was inactive.
For the molecule `COC(=O)c1c(C)cc(O)c(C)c1O`, the result was inactive.
On the same count and under the same terms, as for `Cc1cc(C)c(C)c(O)c1`, the entry is “inactive”.
On to `O=S1(=O)OC(c2ccc(O)cc2)(c2ccc(O)cc2)c2ccccc21`, for which the half-maximal activity concentration (AC50) was 53.4 µM (active).
Turning to `CCN(Cc1cccc(S(=O)(=O)O)c1)c1ccc(C(=C2C=CC(=[N+](CC)Cc3cccc(S(=O)(=O)[O-])c3)C=C2)c2ccccc2)cc1`, the result was inactive.
Consider `O=C(Nc1ccccc1)c1ccccc1O`, for which the AC50 is 63.1 µM (active).
Take `CC(=O)NS(=O)(=O)c1ccc(N)cc1`: the call was inactive.
With `CCO[Si](CCCN=C=O)(OCC)OCC`, the call was inactive.
`C=C(C)CCO`: the call was inactive.
Still for that read-out and setting: for `CCCCCCCCCCc1ccccc1` the value was “inactive”; for `CCCCCCC(O)CO` (stereo not drawn), “inactive”; for `CCOC(=O)[C@H](C)O`, “inactive”.
Still for that read-out and setting: for `CC(=O)OCCC1CCCCC1` the value was “inactive”; for `O=C1CCCC(=O)O1`, “inactive”.
Still for that read-out and setting: as for `CCCCC(CC)CCC(CC(C)C)OS(=O)(=O)O` (stereo not drawn), the entry is “inactive”.
As to `CC(CC=O)c1ccccc1` (stereo not drawn), the AC50 was 112 µM (active).
For `CC1=CC[C@H]2C[C@@H]1C2(C)C`, the outcome was inactive.
Consider `O=C1c2cccc(O)c2C(=O)c2c(O)cc(CO)cc21`, for which the concentration at half-maximal activity (AC50) was 4.22 µM (active).
Turning to `C(=CC=Nc1ccccc1)C=CNc1ccccc1`, the outcome was inactive.
As for `C#CC1(O)CC[C@H]2[C@@H]3CCC4=CCCC[C@@H]4[C@H]3CC[C@@]21C` (stereo partly drawn), the AC50 is 0.0188 µM (active).
Regarding `COc1cc(NC(=O)CC(C)=O)c(OC)cc1Cl`, the molecule was called inactive.
Same read-out and setting: for `CNC(=S)N(C)C` the value was “inactive”.
On to `COc1ccc(-c2coc3cc(O)ccc3c2=O)cc1`, for which the half-maximal activity concentration (AC50) is 2.23 µM (active).
On to `O=c1n(CCO)c(=O)n(CCO)c(=O)n1CCO`, for which the outcome was inactive.
The same measure, in the same setting: for `CC(=O)C=CC1C(C)=CCC(C)C1(C)C` (stereo not drawn) the value was “inactive”.
Consider `C=C(C)[C@H]1CC=C(C)CC1`, for which the result was inactive.

The next test in a line: ATG_Ets_CIS: Attagene CIS-FACTORIAL HepG2 Assay for human Erythroblast Transformation Specific (ETS) (AID 2282941). The following applies: HepG2 ETS cis-reporter transcription, actives raise or lower the signal. An outline of the steps: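 Endogenous transcription factor activity read as reporter mRNA via RT-PCR and capillary electrophoresis, with gain or loss fitted bidirectionally against DMSO. Human HepG2 liver cells, transiently transfected CIS reporter constructs, 24 h exposure.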
Take `CC(C)=CCC[C@H](C)CCO`: the call was inactive.
Take `CCCCC/C=C\C/C=C\CCCCCCCC(=O)OC`: the result was inactive.
With `S=C(NC1CCCCC1)NC1CCCCC1`, the molecule was called inactive.
On the same count and under the same terms, for `Cc1cccc(OCCOc2cccc(C)c2)c1` the value was “inactive”; for `O=S(=O)(Oc1ccc(Cl)cc1Cl)c1ccccc1`, “inactive”; for `CC(C)CCCC(C)CC=O` (stereo not drawn), “inactive”.
The same measure, in the same setting: for `CC(C)(C)C(=O)CCc1ccc(Cl)cc1` the value was “inactive”.
`O=CN1CCCCC1`: the result was inactive.
Same read-out and setting: for `O=Cc1ccc(CO)o1` the value was “inactive”; for `CO[Si](CCC1CCC2OC2C1)(OC)OC` (stereo not drawn), “inactive”.
Regarding `N#[N+]c1ccc2c(S(=O)(=O)[O-])cccc2c1O`, the result was inactive.
Same read-out and setting: for `Cc1cc(=O)n(-c2ccccc2)n1C` the value was “inactive”.
Turning to `N[C@H]1C(O)O[C@H](CO)[C@H](O)[C@@H]1O` (stereo partly drawn), the molecule was called inactive.
With `O=C(c1ccccc1)c1ccc(O)c(O)c1O`, the result was inactive.
The same measure, in the same setting: for `Cc1cccc(C(=O)O)c1` the value was “inactive”; for `COC(=O)c1c(C)cc(O)c(C)c1O`, “inactive”; for `Cc1cc(C)c(C)c(O)c1`, “inactive”.
Regarding `O=S1(=O)OC(c2ccc(O)cc2)(c2ccc(O)cc2)c2ccccc21`, the outcome was inactive.
On to `CCN(Cc1cccc(S(=O)(=O)O)c1)c1ccc(C(=C2C=CC(=[N+](CC)Cc3cccc(S(=O)(=O)[O-])c3)C=C2)c2ccccc2)cc1`, for which the outcome was inactive.
For the molecule `O=C(Nc1ccccc1)c1ccccc1O`, the concentration at half-maximal activity (AC50) was 100 µM (active).
Turning to `CC(=O)NS(=O)(=O)c1ccc(N)cc1`, the molecule was called inactive.
Same read-out and setting: for `CCO[Si](CCCN=C=O)(OCC)OCC` the value was “inactive”; for `C=C(C)CCO`, “inactive”.
Consider `CCCCCCCCCCc1ccccc1`, for which the outcome was inactive.
The same measure, in the same setting: for `CCCCCCC(O)CO` (stereo not drawn) the value was “inactive”; for `CCOC(=O)[C@H](C)O`, “inactive”; for `CC(=O)OCCC1CCCCC1`, “inactive”.
With `O=C1CCCC(=O)O1`, the outcome was inactive.
Regarding `CCCCC(CC)CCC(CC(C)C)OS(=O)(=O)O` (stereo not drawn), the molecule was classed as inactive.
The same measure, in the same setting: as for `CC(CC=O)c1ccccc1` (stereo not drawn), the entry is “inactive”; as for `CC1=CC[C@H]2C[C@@H]1C2(C)C`, “inactive”; as for `O=C1c2cccc(O)c2C(=O)c2c(O)cc(CO)cc21`, “inactive”.
With `C(=CC=Nc1ccccc1)C=CNc1ccccc1`, the outcome was inactive.
Consider `C#CC1(O)CC[C@H]2[C@@H]3CCC4=CCCC[C@@H]4[C@H]3CC[C@@]21C` (stereo partly drawn), for which the half-maximal activity concentration (AC50) was 62.5 µM (active).
As to `COc1cc(NC(=O)CC(C)=O)c(OC)cc1Cl`, the result was inactive.
The same measure, in the same setting: for `CNC(=S)N(C)C` the value was “inactive”.
Consider `COc1ccc(-c2coc3cc(O)ccc3c2=O)cc1`, for which the call was inactive.
On to `O=c1n(CCO)c(=O)n(CCO)c(=O)n1CCO`, for which the molecule was called inactive.
Take `CC(=O)C=CC1C(C)=CCC(C)C1(C)C` (stereo not drawn): the molecule was called inactive.
Regarding `C=C(C)[C@H]1CC=C(C)CC1`, the result was inactive.
